SARS PLpro yeast: qHTS of Yeast-based Assay for SARS-CoV PLP; 330,000 tested, 0.19% active; Potency, µM (doses to about 32.9 µM), usual class: activators; S. cerevisiae expressing SARS-CoV PLpro, growth rescue; AID 485353, 2010; calls by dose curve; note: nearly all actives have a fitted effect of over 55% in size
Pf growth 48h: Primary qHTS for delayed death inhibitors of the malarial parasite plastid, 48 hour incubation. P. falciparum luciferase growth in erythrocytes, 48 h. AID 504832, 2011. Potency, µM (doses to about 28.7 µM), usual class: inhibitors. 310,000 tested, 5.9% active
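Luciferase-expressing parasites in RBCs, 2% Hct / 0.1% parasitemia final; RPMI 1640 + 0.5% Albumax; 37 C, 5% CO2, one generation; luminescence read-out, lower signal = inhibition.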
Shiga toxin inh: A qHTS for Small Molecule Inhibitors of Shiga Toxin. Vero cells, Shiga toxin protein synthesis inhibition reporter. 290,000 tested, 9.2% active. AID 2315, 2010. inhibition, % at 38.7 µM; in the data active = inhibition mostly above about 28%, no sharp cut-off; inactive = mostly below about 43%
AMA1-RON2 inh: qHTS for Inhibitors of AMA1-RON; Towards Development of Antimalarial Drug Lead: Primary Screen. 360,000 tested, 0.2% active. Potency, µM (highest dose often 58.2 µM), hits mostly inhibitors. AlphaScreen AMA1-biotinylated RON2 peptide binding. Plasmodium falciparum AMA1 (3D7) - RON2 peptide interaction. AID 720542, 2013; note: nearly all actives have a fitted effect of over 45% in size
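AMA1 (3D7) with his tag at 25 nM final met compounds first, then biotinylated RON2 peptide at 25 nM; detection used donor plus acceptor beads, 10 µg/mL apiece, read by AlphaScreen after 30 min at room temperature.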
Pf growth 96h: Primary qHTS for delayed death inhibitors of the malarial parasite plastid, 96 hour incubation; P. falciparum luciferase reporter growth, 96 h; Potency, µM (top dose mostly 28.7 µM), most hits filed as inhibitors; 320,000 tested, 6.9% active
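Two parasite generations (96 h, 37 C, 5% CO2) of compound exposure in infected erythrocytes (0.05% parasitemia, 2% hematocrit). Luciferase-reporter P. falciparum; decreased luminescence indicates inhibited growth, aimed at apicoplast-acting delayed death.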
CHX counter: Cycloheximide Counterscreen for Small Molecule Inhibitors of Shiga Toxin. cell reporter, cycloheximide protein synthesis inhibition counterscreen. max response, %. 300,000 tested, 12% active; in the data active = max response mostly above about 13%, no sharp cut-off; inactive = mostly below about 14%; note: read at 38.3 µM for the half of the compounds with a filed dose
Of the large screens only hits and unclear results are named; the others gave an inactive call; ! = a repeat was not active. This is a sample that favours compounds with a hit; in the whole collection about 19% have one here. Unless noted, calls come from the whole dose curve; as a rule, active = well fitted curve in the direction sought with a large enough effect; inconclusive = small, poorly fitted or top-dose-only effect, or another doubt; inactive = no such curve, though single readings can be large; an effect the other way counts as inactive or inconclusive.

O=C(CN1CCCc2ccccc21)NC(=O)NC1CCCCC1	Pf growth 48h inconclusive
C=CCN(CC=C)S(=O)(=O)c1ccc(NC(=S)NC(=O)C2CC2)cc1	Pf growth 48h inconclusive, Pf growth 96h inconclusive
O=C(c1ccncc1)c1ccc(NS(=O)(=O)c2ccc(Br)s2)cc1	none
Cc1nn2c(=O)cc(CSCC(=O)Nc3ccccc3F)nc2s1	Pf growth 96h inconclusive
COc1cc(C(=O)OCC(=O)N(C)c2ccccc2)cc(OC)c1OC	none
Cc1ccc(-n2ncc3c2CCCC3NC(=O)CCCN2CCCC2=O)cc1C (stereo not given)	Pf growth 48h inconclusive, Pf growth 96h 4.65µM
Nc1nc(Cl)cc(N2CCCC2)n1	Pf growth 96h 7.4µM
COC(=O)Nc1nnc(/C=C/c2ccccc2)s1	Shiga toxin inh 49
C/C(=N/O)c1cccc(N2Cc3ccccc3C2)c1	Pf growth 48h 13.1µM, Shiga toxin inh 50.7, Pf growth 96h inconclusive, CHX counter 17.9
Cn1ncc2c(NCc3ccccc3)ncnc21	CHX counter 13.1!
Cc1nonc1CC(=O)NC1CC(C)(C)Cc2c1cnn2-c1ccc(F)cc1 (stereo not given)	Shiga toxin inh 32.7, Pf growth 96h inconclusive, CHX counter 13.5
CCc1sc(C(=O)N2CCc3ccccc32)cc1C	Shiga toxin inh 102, CHX counter 66
CCCCCN(C(=O)CCC(=O)OCc1cccc(Br)c1)c1c(N)n(CCCC)c(=O)[nH]c1=O	Pf growth 48h inconclusive, Pf growth 96h inconclusive (no result: Shiga toxin inh, CHX counter)
CC(C)OCCCn1c(=O)c2ccccc2n2c(CCC(=O)O)nnc12	Pf growth 96h 1.65µM (no result: Pf growth 48h)
Cc1cc(NC(=O)c2ccc(-c3ccccc3F)o2)no1	Shiga toxin inh 186, CHX counter 79
COCCNC(=S)N/N=C/c1ccc([N+](=O)[O-])cc1	none
O=C(Nc1ccccc1C(=O)NCC1CCCO1)c1ccc(Cl)cc1 (stereo not given)	Pf growth 48h inconclusive, Pf growth 96h inconclusive
COC(=O)c1c(C)nc(C)c(C(=O)OC)c1-c1cccs1	Pf growth 96h inconclusive
Cc1ccc(NC(=O)COC(=O)CN2CCCCCC2=O)cc1C	Pf growth 48h inconclusive (no result: Shiga toxin inh, CHX counter)
O=C(c1nc2ccccn2c1CNCC1OCCc2ccccc21)N1CCOCC1 (stereo not given)	Pf growth 96h 12µM
CC(=O)N1CCc2cc(S(=O)(=O)NCCC(=O)Nc3cccc(C)c3C)ccc21	Pf growth 48h inconclusive, Pf growth 96h 3.7µM
CNC(=O)CSc1nnc(-c2ccco2)n1-c1cccc(C)c1C	Pf growth 48h inconclusive, Pf growth 96h inconclusive
Cc1ccc(C(=O)OCC(=O)NC2CCCC(C)C2C)s1 (stereo not given)	none (no result: SARS PLpro yeast, Pf growth 48h, Shiga toxin inh, Pf growth 96h, CHX counter)
c1ccc(CSc2ncnc3sccc23)cc1	Shiga toxin inh 52.4
COc1ccc(N2CCN(C3CCCN(C(=O)CN4CCCC4=O)C3)CC2)cc1 (stereo not given)	Pf growth 96h inconclusive
Cc1ccc(NC(=O)N(Cc2ccc3c(c2)OCO3)Cc2cc3cc4c(cc3[nH]c2=O)OCCO4)cc1	Pf growth 48h 1.3µM (no result: Pf growth 96h)
CS(=O)(=O)N1CCC(C(=O)Nc2cc(Cl)cc(Cl)c2)CC1	none
Cc1cccc(-c2noc(CCCC(=O)N3CCOCC3)n2)c1	CHX counter 11 (no result: Pf growth 96h)
COc1ccc(NS(=O)(=O)c2cccc(C(=O)NCC(c3cccs3)N3CCOCC3)c2)cc1 (stereo not given)	none (no result: Pf growth 48h, Shiga toxin inh, Pf growth 96h, CHX counter)
O=C(NNc1c2ccccc2nc2ccccc12)c1ccc(Cl)cc1	Pf growth 48h 13.1µM
O=C(Cn1cc(Cl)ccc1=O)c1ccc(Cl)cc1	CHX counter 16
O=C(NC1CCCCC1)c1cccs1	CHX counter 24.3 (no result: Pf growth 48h)
COc1ccc(C2=NN(C(=O)c3ccco3)C(c3ccco3)C2)cc1OC (stereo not given)	Shiga toxin inh 41, CHX counter 14
C/C(=N\NC(=O)c1c(Br)c(C)nn1C)c1ccc(NC(=O)C(C)Oc2ccc(Cl)cc2C)cc1 (stereo not given)	none
COc1ccc(/C=C2\SC(=O)N(CCn3cnnn3)C2=O)cc1	Shiga toxin inh 83, CHX counter 37
O=C(Nc1ccccc1)N(Cc1ccccc1)CC(O)C(F)(F)F (stereo not given)	none
CCOC(=O)CC1(CC(=O)OCC)NC(=O)c2c(C)sc(C(=O)OCC)c2N1	Pf growth 96h 3.7µM
CC(=O)Nc1ccc(S(=O)(=O)NC2(C(F)(F)F)NC(=O)N(C3CCCCC3)C2=O)cc1 (stereo not given)	none (no result: Pf growth 48h)
O=C(Nc1nc(-c2ccccc2)ns1)c1cccs1	Shiga toxin inh 68, CHX counter 28 (no result: Pf growth 96h)
CCn1nccc1C(=O)Nc1ccc(Cl)cn1	Shiga toxin inh 70, CHX counter 60 (no result: Pf growth 48h)
O=[N+]([O-])c1ccccc1-c1nc(-c2ccc(Br)o2)no1	SARS PLpro yeast inconclusive, Shiga toxin inh 88, AMA1-RON2 inh 25µM, Pf growth 96h inconclusive, CHX counter 30
CCCn1c(NC(=O)c2ccc(Cl)c(S(=O)(=O)N3CCCC3)c2)nc2ccccc21	Pf growth 48h 5.9µM, Pf growth 96h 5.2µM
COC(=O)C(C(C)=O)C1=C/C(=N\S(=O)(=O)c2ccc(C)cc2)c2ccccc2C1=O (stereo not given)	Pf growth 96h inconclusive (no result: Pf growth 48h)
CCOC(=O)C1=C(Cn2cnc3ccccc32)NC(=O)NC1c1ccc(Cl)cc1 (stereo not given)	SARS PLpro yeast inconclusive, Pf growth 96h 5.9µM (no result: Pf growth 48h)
Cn1c(=O)c2ncn(CC(=O)N/N=C/C=C/c3ccccc3)c2n(C)c1=O	none
COc1ccccc1C(NC(C)=O)c1cc(Cl)c2cccnc2c1O (stereo not given)	none
CC1CC(C)CN(c2oc(-c3ccco3)nc2C#N)C1 (stereo not given)	Pf growth 96h inconclusive, CHX counter 13.2
O=C(Nc1cccc(Cl)c1)NC1CCCCC1	Shiga toxin inh 91, CHX counter 38
COc1ccccc1Oc1coc2cc(O)ccc2c1=O	none
NC(c1csc(Nc2nccc(C(F)(F)F)n2)n1)C1CCCCC1 (stereo not given)	none (no result: SARS PLpro yeast, Pf growth 48h, Shiga toxin inh, Pf growth 96h, CHX counter)
N#CC1=C(N)N2C(=C(C#N)C1c1ccccc1)Sc1ccccc12 (stereo not given)	none (no result: AMA1-RON2 inh)
COC(=O)[C@]12CCCCC=C1N(Cc1ccco1)C(=O)[C@H](CC(=O)NCCCN1CCCC1=O)C2	none (no result: SARS PLpro yeast, Pf growth 48h, Shiga toxin inh, Pf growth 96h, CHX counter)
CCN(Cc1nc2ccccc2c(=O)[nH]1)Cc1cc(=O)oc2cc(OC)ccc12	Pf growth 48h inconclusive (no result: Pf growth 96h)
CCS(=O)(=O)N1Cc2ccccc2CC1C(=O)N(C)Cc1ccc(OC)c(F)c1 (stereo not given)	Pf growth 96h inconclusive
C[C@@H]1CN([C@H](C)CO)C(=O)c2cc(Br)cnc2O[C@@H]1CN(C)C(=O)Nc1ccccc1	none (no result: SARS PLpro yeast, Pf growth 48h, Shiga toxin inh, Pf growth 96h, CHX counter)
CCCC(=O)Nc1ccc2nc(SCC(=O)N3CCCC3)sc2c1	Pf growth 48h inconclusive

High-throughput results deposited in PubChem by National Center for Advancing Translational Sciences (NCATS).
